Source: PubChem BioAssay
Dicer inh – inhibitors of Dicer pre-microRNA processing, primary screen, biochemical, cat-ELCCA, chemiluminescence. z-score at 25 µM. Endoribonuclease Dicer (Homo sapiens), Q9UPY3. cat-ELCCA pre-miR-21 Dicer processing; stronger effect = higher value. AID 1347074, 2019. hit rate 6% among 47,000; in the data active = z-score above about 3, passing the limit was not always enough;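 also: plate controls were vehicle for no effect and no enzyme for full effect; higher signal means more uncleaved substrate so more Dicer inhibition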
* = called active by the depositor. Shown is part of a subset that was picked to be rich in hits.

Screening O=C(COc1ccc2ccccc2c1)OCC(=O)c1ccccc1 returned Dicer inh 0.85.
`Cn1c(=O)c2c(ncn2CC(O)CN2CCOCC2)n(C)c1=O` (stereo not given) gave Dicer inh 0.51.
For O=C(Nc1ccc(N2C(=O)c3cccnc3C2=O)cc1)c1cccs1 the results were Dicer inh -1.4.
`CCOC(=O)C1CCCN(C(=O)Cn2cnc3c2c(=O)n(C)c(=O)n3C)C1` (stereo not given) gave Dicer inh 7.2*.
`N/C(Cc1csc2ccccc12)=N\O` gave Dicer inh 0.88.
`COc1ccccc1OCC(=O)N(Cc1cccs1)C1CCS(=O)(=O)C1` (stereo not given) gave Dicer inh 0.96.
Screening CCCCCC(=O)Nc1nc2c(s1)CCc1cc(OC)ccc1-2 returned Dicer inh -4.1.
Screening Cc1c(NC(=O)C2CC2)c(=O)n(-c2ccccc2)n1C returned Dicer inh 2.6.
COc1ccc(C2Nc3c(C)cccc3-c3cc(C)nn32)c(OC)c1 (stereo not given) was read as Dicer inh -0.71.
CCOC(=O)Nc1ccc2c(c1)N(C(=O)NC)c1ccccc1CC2 was read as Dicer inh 3.5*.
Screening Nc1ccc(-c2nc3ccc(N)cc3o2)cc1 returned Dicer inh -0.21.
C/C(=N\NC1=NCCN1)c1ccc(Br)cc1 was read as Dicer inh -0.75.
Screening Cc1ccc2oc(-c3ccco3)c(O)c(=O)c2c1 returned Dicer inh -2.9.
O=C(O)CCC(=O)Nc1cc2c(cc1Br)OCCO2 was read as Dicer inh 0.22.
Screening C=CCn1c(SCC(=O)Nc2c(C#N)cnn2-c2ccccc2)nnc1-c1ccco1 returned Dicer inh 2.
Screening O=C(CC1(O)C(=O)Nc2ccc(Br)cc21)c1ccc2ccccc2c1 (stereo not given) returned Dicer inh -0.36.
`OC(COc1ccc2oc3c(c2c1)CCCC3)CN1CCN(c2ccccc2)CC1` (stereo not given) gave Dicer inh 3.1*.
For NS(=O)(=O)c1ccc(CNC2CC(=O)N(c3ccc(Br)cc3)C2=O)cc1 (stereo not given) the results were Dicer inh 22.
`O=C1NC(c2ccc(Cl)cc2)Nc2ccccc21` (stereo not given) gave Dicer inh -0.49.
`Cc1csc(NC(=O)c2ccco2)c1C(=O)c1ccccc1` gave Dicer inh 0.11.
For CC(C)(CC(=O)O)CC(=O)N1CCCN(c2c(Cl)cncc2Cl)CC1 the results were Dicer inh 1.9.
Screening CCCN1C(=O)C(=O)c2cc(Br)ccc21 returned Dicer inh -0.64.
Cc1cc2c(cc1C)NC(=O)c1ccccc1C(c1ccccc1)=N2 was read as Dicer inh 3.1*.
Screening O=C(O)c1c(F)cccc1I returned Dicer inh 4.
CCOC(=O)Nc1c(C(=O)OCC)[nH]c2ccc(OC)cc12 was read as Dicer inh 5.2*.
`Cc1onc(-c2c(Cl)cccc2Cl)c1C(=O)ONC(=O)C(C)(C)C` gave Dicer inh 0.7.
Screening O=C1CCC(=O)N1CNc1c(F)cccc1F returned Dicer inh 0.95.
Screening CC1=C(C(=O)OCC2CCCO2)C(c2ccccc2F)C2=C(CC(C)(C)CC2=O)N1 (stereo not given) returned Dicer inh 4.7*.
`Cc1cc(C)n2nc(COc3ccccc3)c(-c3ccccc3)c2n1` gave Dicer inh 2.5.
Screening C#CCN=C(NS(=O)(=O)c1c(C)noc1C)SC returned Dicer inh 0.44.
Screening O=c1[nH]c(=O)n(-c2ccccc2)c2c1CN(C1CCCCC1)CN2 returned Dicer inh 1.8.
`C(=N\Nc1nnc2c(n1)[nH]c1ccccc12)/c1ccccc1` gave Dicer inh 0.32.
Screening Cc1c(-c2ccnn2S(C)(=O)=O)sc2ccccc12 returned Dicer inh 0.93.
Screening CC1CN(C2CCN(Cc3ccccc3Br)CC2)CC(C)O1 (stereo not given) returned Dicer inh -0.06.
For CSc1ccc(C2Nc3ccccc3NC3=C2C(=O)CC(c2ccc4c(c2)OCO4)C3)cc1 (stereo not given) the results were Dicer inh 4.6*.
For N#Cc1c(N)sc2c1CCc1ccccc1-2 the results were Dicer inh 0.19.
Fc1cccc(NC(=S)NC(c2ccccc2)c2ccccc2)c1 was read as Dicer inh 4.9*.
For COC(=O)c1sc(N2C(=O)C(O)=C(C(=O)c3cccs3)C2c2ccc(F)cc2)nc1C (stereo not given) the results were Dicer inh 1.4.
`Nc1cccc(F)c1C(=O)NCc1ccc(Cl)cc1Cl` gave Dicer inh -0.53.
For COC(=O)c1ccc(NC2SC(=O)N(c3ccccc3)C2=O)cc1 (stereo not given) the results were Dicer inh 0.49.
O=C1CC(c2ccc(Cl)cc2)CC2=C1C(c1ccc3c(c1)OCO3)Nc1ccccc1N2 (stereo not given) was read as Dicer inh -2.8.
O=C(NC(=O)N1CCCC1)C1CCN(c2cnc3ccccc3n2)CC1 was read as Dicer inh 0.98.
Screening CCc1cc2c(=O)c(-c3nc4ccccc4n3C)c(C)oc2cc1O returned Dicer inh 1.3.
Cn1c(=O)c2c(ncn2CC(=O)NC2CCSC2=O)n(C)c1=O (stereo not given) was read as Dicer inh 1.4.
Screening COc1ccccc1-c1coc2cc(OCc3cc(Cl)cc4c3OCOC4)ccc2c1=O returned Dicer inh -1.
`COCc1cc(C)nc2sc(C(=O)N3CCOCC3)c(N)c12` gave Dicer inh 2.7.
`Cc1ccc2ccc(C(Nc3ccccn3)c3ccc(N(C)C)cc3)c(O)c2n1` (stereo not given) gave Dicer inh 4.4*.
Screening COc1ccc(Nc2nc(-c3ccncc3)cs2)cc1 returned Dicer inh 0.71.
`O=C(O)c1cc2ccccc2c(-c2c(O)c(C(=O)O)cc3ccccc23)c1O` gave Dicer inh 4.1*.
Nc1nc(SCC(=O)NCCN2CCOCC2)nc2sc3c(c12)CCCC3 was read as Dicer inh 0.61.
Screening COC(=O)Nc1ccc(S(=O)(=O)N2CCCc3ccccc32)cc1 returned Dicer inh 0.04.
`COc1ccc(Cc2nn3c(-c4ccc(Cl)cc4Cl)nn(-c4ccc([N+](=O)[O-])cc4)c3nc2=O)cc1` gave Dicer inh 0.25.
`CCCc1cc2c(=O)c(-c3ccc(C(=O)OCC)o3)coc2cc1O` gave Dicer inh 0.09.
For Brc1ccc(-c2nc3ccccn3c2Sc2ccccc2)cc1 the results were Dicer inh -0.62.
Screening CCCC1CC(C)(c2csc(Cc3ccc(OCC)cc3)n2)OC1=O (stereo not given) returned Dicer inh 4.9*.
Screening CCNc1nc2ccc(Cl)cc2nc1NCC returned Dicer inh 4.6*.
For COC(=O)c1sccc1Oc1ccc(C(F)(F)F)cc1NC(=O)NS(=O)(=O)c1ccc(C)cc1 the results were Dicer inh -0.3.
